Test: small-molecule microarray binders of probe aWnt5a, primary screen, biochemical, biotinylated probe, 635/667 nm fluorescence (AID 1113);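 also: score merges 667 nm fluorescence intensity with signal-to-noise per printed feature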
Details: higher = more signal

Row | Structure (SMILES) | composite z-score
1 | COc1ccc([Si](C)(C)[C@H]2[C@H](CCn3cc([C@H](O)c4ccccc4)nn3)O[C@@]3(C(=O)N(Cc4ccc(N5CCC5=O)cc4)c4ccccc43)[C@@H]2C)cc1 | -0.16
2 | COc1cc2c(cc1OC)CN(C(=O)[C@H]1[C@@H]3C(=O)O[C@@H](c4ccccc4)[C@@H](c4ccccc4)N3[C@@H](c3ccc(OCCO)cc3)[C@]13C(=O)Nc1ccc(C#CCCO)cc13)CC2 | 0.0668
3 | COc1ccc(NN2C(C(O)c3ccco3)C=CC3C(=O)N(C4CCCCC4)C(=O)C32)cc1 (stereo not drawn) | 0.0613
4 | NC(=O)N1C(=O)C2C(C1=O)C1C=C(c3ccc(CO)cc3)C2C(C2CC2)N1Cc1sc2ccccc2c1Cl (stereo not drawn) | 0.272
5 | CON(C)C(=O)C=C1C[C@@H](c2cccc(Cl)c2)O[C@@H](c2cccc(Cl)c2)O1 | -0.0704
6 | O=C1O[C@@H](c2ccccc2)[C@@H](c2ccccc2)N2[C@@H](c3ccccc3OCCO)[C@]3(C(=O)Nc4ccccc43)[C@@H](C(=O)NC[C@H](O)c3ccccc3)[C@H]12 | -0.152
7 | C=C(/C(=C/C[C@@H](OC(=O)c1ccncc1)c1ccc(OCCO)cc1)c1cc(C(=O)OC)ccc1OC)C(C)C | -0.0721
8 | COCCOC(=O)N1C(=O)[C@@]2(c3cc(C#Cc4ccc(OC)cc4)ccc31)[C@H](C(=O)NC[C@H](O)c1ccccc1)[C@H]1C(=O)O[C@H](c3ccccc3)[C@H](c3ccccc3)N1[C@@H]2c1ccc(O)cc1 | -0.0816
9 | [N-]=[N+]=NCc1ccccc1[C@H]1OC(c2ccc(OCCCO)cc2)=N[C@@]1(CCS(=O)(=O)c1ccccc1)C(N)=O | -0.096
10 | COc1ccc([Si](C)(C)[C@@H]2[C@@H](CCO)O[C@]3(C(=O)N(Cc4cccc(N5C(=O)c6cccc7cccc5c67)c4)c4ccccc43)[C@H]2C)cc1 | -0.0758
11 | CC(C)CNC(=O)[C@@H]1c2ccccc2C(=O)N(Cc2cc(F)cc(C(F)(F)F)c2)[C@H]1c1ccc(CO)cc1 | -0.0459
12 | C=CCN1C(=O)[C@]2(CC=C)N=C(c3ccc(OCCCO)cc3)O[C@@H]2c2ccccc21 | 0.123
13 | COC(=O)C1(Cc2ccccc2)C=C2C(=C(C(C)C)C(=O)C2C)CN1 (stereo not drawn) | 0.152
14 | C=C(C(=O)CC[C@H](OC(=O)c1cccnc1)c1ccc(CO)o1)C(C)C | 0.0973
15 | COc1ccc(C(O)C2C=CC3C(=O)N(c4ccccc4)C(=O)C3N2Nc2ccc(C#N)cc2)c2ccccc12 (stereo not drawn) | 0.0388
16 | NC(=O)NCC#Cc1ccc2c(c1)[C@]1(C(=O)N2)[C@H](C(=O)Nc2nc3ccccc3s2)[C@H]2C(=O)O[C@H](c3ccccc3)[C@H](c3ccccc3)N2[C@@H]1c1ccc(O)cc1 | -0.0445
17 | COc1ccc(C#Cc2ccc3c(c2)[C@]2(C(=O)N3)[C@H](C(=O)N3CCc4cc(OC)c(OC)cc4C3)[C@H]3C(=O)O[C@H](c4ccccc4)[C@H](c4ccccc4)N3[C@@H]2c2ccc(O)cc2)cc1 | -0.122

Test: small-molecule microarray binders of probe aShh, primary screen, biochemical, biotinylated probe, 635/667 nm fluorescence (AID 1114);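 also: probe is biotin-labelled aShh protein from a stem cell growth factor screen; measures binding of labelled protein to compounds printed on the slide; score merges feature fluorescence at 667 nm with signal-to-noise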
Details: higher = more signal

Row | Structure (SMILES) | composite z-score
18 | C=CCC(OC(C)=O)[C@@H]1[C@@H](N(Cc2cc3ccccc3o2)C(=O)c2ccc(C)cc2)c2cc(OCCCO)ccc2N1C(=O)Cc1ccc2ccccc2c1 (stereo partly drawn) | -0.13
19 | COC(=O)[C@H](Cc1ccccc1)N1CC(/C=C/C2CC2)=C[C@@H]1[C@@H](O)Cc1ccccc1 | -0.0035
20 | C=C1C2CC3C(=C4C(CO[C@@H]4[C@H]4CCCN4S(=O)(=O)c4ccccc4[N+](=O)[O-])C4C(=O)N(C)C(=O)C34)CC2C(=O)N1C (stereo partly drawn) | -0.0769
21 | [N-]=[N+]=Nc1ccccc1C[C@]1(C(=O)NCc2ccccc2)N=C(c2ccc(OCCCO)cc2)O[C@H]1c1ccccc1 | 0.28
22 | COc1ccccc1CN1C(=O)c2ccccc2[C@](Cc2ccccc2I)(C(=O)NC(C)C)[C@@H]1c1ccc(CO)cc1 | 0.131
23 | O=C1NC(=O)C2C1C=CC(C(O)c1ccc3c(c1)OCO3)N2Nc1ccccn1 (stereo not drawn) | -0.0769
24 | [N-]=[N+]=NCc1ccccc1C[C@@]1(C(N)=O)N=C(c2ccc(OCCCO)cc2)O[C@@H]1c1ccccc1CN=[N+]=[N-] | 0.19
25 | COCCCNC(=O)[C@]1(Cc2ccccc2CN=[N+]=[N-])N=C(c2ccc(OCCCO)cc2)O[C@@H]1c1ccccc1 | -0.279
26 | COCCOC(=O)N1C(=O)[C@@]2(c3cc(C#CC4(O)CCCCCC4)ccc31)[C@H](C(=O)N1CCCCCCC1)[C@H]1C(=O)O[C@H](c3ccccc3)[C@H](c3ccccc3)N1[C@@H]2c1ccc(OCCO)cc1 | 2.59
27 | CN(C)CCCCNC(=O)[C@H]1C[C@H]2C(=O)N3CCC[C@H]3C(=O)N2[C@H]1c1ccc(O)cc1 | -0.401
28 | O=C1O[C@H](c2ccccc2)[C@H](c2ccccc2)N2[C@H]1[C@@H](C(=O)O)[C@]1(C(=O)Nc3ccccc31)[C@H]2c1ccc(O)cc1 | -0.262
29 | C=CC[C@@]1(C(=O)O)N=C(c2ccc(OCCCO)cc2)O[C@@H]1c1ccccc1 | 0.265
30 | CN1C(=O)C2C(C1=O)C1C=C(c3ccc(CO)cc3)C2C(c2cccs2)N1Cc1cccc(OC(F)(F)F)c1 (stereo not drawn) | -0.0749
31 | COc1cc(CO)cc(I)c1O[C@H]1C=C(C(=O)NCCO)C[C@@H](N(CC2CCCCC2)C(=O)c2ccc(C(F)(F)F)cc2)[C@@H]1O | -0.2
32 | C=C(/C=C/CNS(=O)(=O)c1ccc(C)cc1)[C@H](O)[C@H]1CCCN1S(=O)(=O)c1ccccc1[N+](=O)[O-] | -0.138
33 | C=CCN1C(=O)[C@@]2(O[C@@H](CCO)[C@H]([Si](C)(C)c3ccc(OC)cc3)[C@H]2C)c2cc(N3C(=O)c4ccccc4Oc4ccccc43)ccc21 | -0.186
34 | COCCOC(=O)N1C(=O)[C@@]2(c3cc(C#CCNC(N)=O)ccc31)[C@H](C(=O)N1CCCCCCC1)[C@H]1C(=O)O[C@H](c3ccccc3)[C@H](c3ccccc3)N1[C@@H]2c1ccc(O)cc1 | -0.214
35 | Cc1ccc(S[C@]2(C(=O)NCc3ccccc3)CC(=O)N(C(C)C)[C@@H]2c2ccc(CO)cc2I)cc1 | -0.229

Row | Structure (SMILES) | composite z-score
36 | CCOC(=O)C1=CC[C@@H](c2ccc([N+](=O)[O-])cc2)N(S(=O)(=O)c2ccc(C)cc2)[C@H]1c1ccccc1 | -0.0769
37 | COc1ccc([Si](C)(C)[C@H]2[C@H](CCn3cc([C@H](O)c4ccccc4)nn3)O[C@@]3(C(=O)N(Cc4ccc(N5CCC5=O)cc4)c4ccccc43)[C@@H]2C)cc1 | -0.138
38 | COc1cc2c(cc1OC)CN(C(=O)[C@H]1[C@@H]3C(=O)O[C@@H](c4ccccc4)[C@@H](c4ccccc4)N3[C@@H](c3ccc(OCCO)cc3)[C@]13C(=O)Nc1ccc(C#CCCO)cc13)CC2 | -0.0146
39 | COc1ccc(NN2C(C(O)c3ccco3)C=CC3C(=O)N(C4CCCCC4)C(=O)C32)cc1 (stereo not drawn) | 0.0639
40 | NC(=O)N1C(=O)C2C(C1=O)C1C=C(c3ccc(CO)cc3)C2C(C2CC2)N1Cc1sc2ccccc2c1Cl (stereo not drawn) | 0.0756
41 | CON(C)C(=O)C=C1C[C@@H](c2cccc(Cl)c2)O[C@@H](c2cccc(Cl)c2)O1 | 0.134
42 | O=C1O[C@@H](c2ccccc2)[C@@H](c2ccccc2)N2[C@@H](c3ccccc3OCCO)[C@]3(C(=O)Nc4ccccc43)[C@@H](C(=O)NC[C@H](O)c3ccccc3)[C@H]12 | 0.0557
43 | C=C(/C(=C/C[C@@H](OC(=O)c1ccncc1)c1ccc(OCCO)cc1)c1cc(C(=O)OC)ccc1OC)C(C)C | -0.138
44 | COCCOC(=O)N1C(=O)[C@@]2(c3cc(C#Cc4ccc(OC)cc4)ccc31)[C@H](C(=O)NC[C@H](O)c1ccccc1)[C@H]1C(=O)O[C@H](c3ccccc3)[C@H](c3ccccc3)N1[C@@H]2c1ccc(O)cc1 | 0.875
45 | [N-]=[N+]=NCc1ccccc1[C@H]1OC(c2ccc(OCCCO)cc2)=N[C@@]1(CCS(=O)(=O)c1ccccc1)C(N)=O | 0.265
46 | COc1ccc([Si](C)(C)[C@@H]2[C@@H](CCO)O[C@]3(C(=O)N(Cc4cccc(N5C(=O)c6cccc7cccc5c67)c4)c4ccccc43)[C@H]2C)cc1 | 0.0815
47 | CC(C)CNC(=O)[C@@H]1c2ccccc2C(=O)N(Cc2cc(F)cc(C(F)(F)F)c2)[C@H]1c1ccc(CO)cc1 | 0.0639
48 | C=CCN1C(=O)[C@]2(CC=C)N=C(c3ccc(OCCCO)cc3)O[C@@H]2c2ccccc21 | 0.0253
49 | COC(=O)C1(Cc2ccccc2)C=C2C(=C(C(C)C)C(=O)C2C)CN1 (stereo not drawn) | 0.109
50 | C=C(C(=O)CC[C@H](OC(=O)c1cccnc1)c1ccc(CO)o1)C(C)C | 0.39
51 | COc1ccc(C(O)C2C=CC3C(=O)N(c4ccccc4)C(=O)C3N2Nc2ccc(C#N)cc2)c2ccccc12 (stereo not drawn) | -0.0709
52 | NC(=O)NCC#Cc1ccc2c(c1)[C@]1(C(=O)N2)[C@H](C(=O)Nc2nc3ccccc3s2)[C@H]2C(=O)O[C@H](c3ccccc3)[C@H](c3ccccc3)N2[C@@H]1c1ccc(O)cc1 | -0.0243
53 | COc1ccc(C#Cc2ccc3c(c2)[C@]2(C(=O)N3)[C@H](C(=O)N3CCc4cc(OC)c(OC)cc4C3)[C@H]3C(=O)O[C@H](c4ccccc4)[C@H](c4ccccc4)N3[C@@H]2c2ccc(O)cc2)cc1 | -0.0243
